In PubChem BioAssay AID1347048 (National Center for Advancing Translational Sciences (NCATS), 2019):
Among all 76,000 compounds or so, about 1,200 (1.6%) were called active. Another 4% or so got no clear call; they are omitted. The call rests on the fitted dose curve. The entries come from a sample that favours actives as a whole.

Target: Atrial natriuretic peptide receptor 1 (Homo sapiens) (UniProt P16066)
Assay: Natriuretic polypeptide receptor (hNpr1) antagonism - Primary qHTS; further: nearly all actives have a fitted effect of over 60% in size
Details: HEK293 hNpr1 GloSensor cGMP, ANP-stimulated luminescence; series mostly up to 46.3 µM; activity change, negative = inhibition: at the top concentration
Source text: Pruritus or itch, is an irritating skin sensation that creates a need to scratch, and ranges from mildly unpleasant and passing to acute and persistent sensations. […] Conventional treatments include topical anti-inflammatory agents, anti-histamines, and emollients, which are aimed at managing the itchy sensation and not the underlying disease. The treatment of pruritus remains a diagnostic and therapeutic challenge. Neurotransmission in the spinal cord from primary pruriceptors to second order neurons is a necessary step that eventually results in the sensation of itch. At this synapse, primary pruriceptors use the neuropeptide natriuretic polypeptide B (NppB) to activate its cognate receptor Natriuretic polypeptide receptor 1 (Npr1) on second order neurons. Inhibition of this step is a new potential strategy to inhibit acute and chronic itch. In order to identify small molecular compounds that can inhibit the Npr1 receptor we developed a high-throughput assay to probe inhibition of the receptor guanylate cyclase Npr1. The assay was designed taking advantage of Promega's GloSensor[TM] technology (Fan, F. et al. 2008). It involves the expression of a cyclic guanosine monophosphate (cGMP) biosensor, comprised of a firefly luciferase variant that was coupled to the cGMP binding domain of human phosphodiesterase 5A, and loading of cells with a cell-permeable luciferase substrate to monitor cGMP production by Npr1 in real time in live cells. In detail, we generated human embryonic kidney 293 cells stably expressing the human Npr1 and the cGMP GloSensor[TM] pGS-40F. Stimulating these cells with the Npr1 agonists human NppA or NppB, luciferase-induced light production could be detected in a dose-dependent manner. We also generated HEK293 cells stably expressing human Npr2 and pGS-40F and cells only expressing pGS-40F to conduct secondary counter screens. In these cells, NppC or sodium nitroprusside were used to stimulate Npr2 or soluble guanylate cyclase which is endogenously expressed in HEK293 cells, respectively. REFERENCE F. Fan, B. F. Binkowski, B. L. Butler, P. F. Stecha, M. K. Lewis, K. V. Wood, Novel genetically encoded biosensors using firefly luciferase. ACS Chem. Biol., 2008, 3: 346-351 .
PROTOCOL TABLES (as described by Inglese J, Shamu CE and Guy RK. 2007) SEQUENCE No. (e.g., 1, 2, 3, etc.); […] (e.g., Cells, Incubation, Reagent, etc.); VALUE and DESCRIPTION. GLOSENSOR PROTOCOL 1. Cells. Seed 1500 HEK293 cGMP-sensor cells expressing hNpr1 per well in 4uL into Greiner 1536-well white/solid bottom high base, tissue culture-treated plates. 2. Incubation. Incubate plated cells at 37C in 5% CO2, 95% RH overnight. 3. Reagent. Add 1uL per well GloSensor reagent from Promega (2% final concentration) or CO2 independent media vehicle control to respective columns of Greiner 1536-well plates. 4. Incubation. Incubate plated cells at room temperature for 2 h, protect from light. 5. Compounds. Library compounds and A-71915 control added at 23 nL per well, transferred by Pin Tool. 6. Incubation. Incubate plated cells for 30 min. at room temperature, protect from light. 7. Detector. GloSensor baseline pre-read luminescence measured using CCD-based camera (Viewlux). 8. Compound. Add 1uL of hNppA peptide to 0.1 nM final concentration to stimulate hNpr1 or CO2 independent media as vehicle control. 9. Incubation. Incubate treated cells at room temperature for 20 min., protect from light. 10. Detector. GloSensor post-hNppA luminescence measured using CCD-based camera (Viewlux). NOTES (numbers refer to Sequence numbers above) 1. HEK293 cells expressing hNpr1 and GIP/pGS-40F grown to 85-95% confluence (48-72 h) in T175 culture flasks (CO2 independent media supplemented with 10% FBS, 1% Pen/Strep antibiotics and 1 ug/mL puromycin). Trypsinize and harvest cells from T175 culture flasks and filter through 40 um cell strainer. Cells counted with Invitrogen Countess (30,000,000 - 50,000,000 cells/flask). […]
On the % scale 0 is the no-effect control and ±100 the full control effect; potency means the concentration at half of the fitted maximal effect.

Atrial natriuretic peptide receptor 1 (Homo sapiens), sequence (P16066 whole entry, looked up): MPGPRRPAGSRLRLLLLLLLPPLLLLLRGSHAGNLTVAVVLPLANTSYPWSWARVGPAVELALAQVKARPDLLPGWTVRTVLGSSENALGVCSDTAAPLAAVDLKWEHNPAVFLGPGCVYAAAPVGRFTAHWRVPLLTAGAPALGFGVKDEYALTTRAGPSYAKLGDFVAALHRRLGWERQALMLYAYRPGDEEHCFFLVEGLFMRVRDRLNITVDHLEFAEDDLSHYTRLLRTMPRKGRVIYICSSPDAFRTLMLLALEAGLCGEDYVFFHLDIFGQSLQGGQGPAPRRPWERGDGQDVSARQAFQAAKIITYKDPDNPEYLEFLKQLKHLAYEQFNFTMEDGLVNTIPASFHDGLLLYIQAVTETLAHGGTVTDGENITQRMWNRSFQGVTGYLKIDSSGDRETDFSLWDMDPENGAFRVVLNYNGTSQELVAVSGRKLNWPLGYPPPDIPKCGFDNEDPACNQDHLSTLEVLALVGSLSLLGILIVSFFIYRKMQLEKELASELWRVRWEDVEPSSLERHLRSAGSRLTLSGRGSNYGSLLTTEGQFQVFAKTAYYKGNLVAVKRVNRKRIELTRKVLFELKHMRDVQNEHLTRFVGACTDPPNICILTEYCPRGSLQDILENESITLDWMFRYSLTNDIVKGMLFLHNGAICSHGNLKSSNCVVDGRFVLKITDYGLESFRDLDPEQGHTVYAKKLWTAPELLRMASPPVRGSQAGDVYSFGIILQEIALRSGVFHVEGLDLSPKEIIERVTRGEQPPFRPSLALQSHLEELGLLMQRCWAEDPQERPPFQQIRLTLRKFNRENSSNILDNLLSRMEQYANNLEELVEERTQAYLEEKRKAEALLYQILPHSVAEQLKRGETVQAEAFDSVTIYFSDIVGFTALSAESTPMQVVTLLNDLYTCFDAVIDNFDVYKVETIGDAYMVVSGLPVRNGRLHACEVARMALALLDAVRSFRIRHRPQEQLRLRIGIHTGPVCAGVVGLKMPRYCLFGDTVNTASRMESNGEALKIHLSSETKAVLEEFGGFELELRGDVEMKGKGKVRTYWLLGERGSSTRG

Structure (SMILES)	activity change, negative = inhibition	Potency
O=C(c1cccc2[nH]ccc12)N1CCC2(CC1)N=C(c1cccc(Br)c1)NO2	-19.9% (inactive)	–
NC(=O)C1CCCN(CC(=O)Nc2nc3ccccc3[nH]2)C1 (stereo unspecified)	7.47% (inactive)	–
O=c1n(CC2CC2)nc2n1CCC(NS(=O)(=O)c1cccc(F)c1)CC2 (stereo unspecified)	-1.4% (inactive)	–
CN1CCN(C(=O)C(C)(C)Oc2nn(Cc3cccc(Cl)c3)c3ccccc23)CC1	–	15.8 µM (active)
c1ccc(CO[C@@H]2CO[C@H]3[C@@H]2OC[C@@H]3n2nnnc2SCc2ccco2)cc1	–	22.4 µM (active)
COc1ccc2nc3n(c2c1)[C@@H](CNC1CCCCC1)COC3	-15.1% [at 70.6 µM] (inactive)	–
CCNc1cc(N2CCC(CCC(=O)N3CCc4ccccc4C3)CC2)ncn1	–	11.2 µM (active)
O=C(c1ccnc(-c2nnc3ccc(N4CCOCC4)nn23)c1)N1CCCCC1	0.0035% [at 70.6 µM] (inactive)	–
COc1ccc(-c2noc([C@@H]3CCCN3C(=O)Cc3ccccc3Cl)n2)cc1	-1.5% (inactive)	–
Cc1ccc(CC(=O)N2CCC(Cc3nc(-c4cnccn4)no3)CC2)cc1	-2.52% (inactive)	–
COc1ccccc1Nc1ncc2c(n1)CN(C(=O)COc1ccccc1)CCN2	-1.75% [at 70.6 µM] (inactive)	–
CC(C)(CC(=O)O)CC(=O)N[C@H]1CO[C@H]2[C@@H]1OC[C@@H]2n1nnnc1-c1ccccc1	1.95% [at 70.6 µM] (inactive)	–
CC(C)CN[C@H]1[C@H](O)[C@H](O)C[C@@H]1c1ccc(N2CCOCC2)nc1	-1.51% [at 70.6 µM] (inactive)	–
COc1cccc(NC(=O)Cn2c(N(C)Cc3ccccc3)nc(C)cc2=O)c1	–	10 µM (active)
Cc1ccccc1-c1cn[nH]c1C1CCN(C(=O)CCCn2cnnn2)CC1	-12.2% (inactive)	–
COc1ccc(CNC(=O)c2cc3n(n2)CC(c2ccc4c(c2)OCO4)OC3)c(OC)c1 (stereo unspecified)	-5.63% (inactive)	–

Structure (SMILES)	activity change, negative = inhibition	Potency
CCc1nc(-c2c3n(c(=O)n(CCc4ccc(OC)cc4)c2=O)CCCC3)no1	0.924% (inactive)	–
COc1ccc(CC(=O)N2CCC[C@H]2c2nc(-c3ccccc3)no2)cc1	-9.28% (inactive)	–
O=C1NCN(Cc2ccc(Cl)cc2)C12CCN(Cc1ccccc1)CC2	–	11.2 µM (active)
O=C(C1CCOCC1)N1CCOC[C@H](Oc2ccccc2)C1	6.7% [at 70.6 µM] (inactive)	–
Cc1cc(F)ccc1NC(=O)CCC1CCCN(C(=O)c2ccc(Cl)s2)C1 (stereo unspecified)	-23% (inactive)	–
COc1ccc(CN2C(=O)CO[C@H]3CN(C(=O)C4CC4)C[C@H]32)cc1	2.94% [at 70.6 µM] (inactive)	–
O=C(Cc1c[nH]c2ncc(-c3ccccc3F)cc12)N1CCOCC1	–	25.1 µM (active)
O=C(NC[C@H]1O[C@H](Cc2cc(-c3ccccc3)on2)CC[C@@H]1O)C1CCC1	3.18% [at 70.6 µM] (inactive)	–
O=C(Nc1ccccc1)N1CCCCC1c1noc(COc2ccc(F)cc2)n1 (stereo unspecified)	-18.6% (inactive)	–
COc1ccc(CNC(=O)CN2C(=O)NC3(CCC(C(C)(C)C)CC3)C2=O)cc1OC (stereo unspecified)	5.07% (inactive)	–
O=C(c1nc2ccccc2[nH]1)N1CCNc2cnc(Nc3ccc(-n4ccnc4)cc3)nc2C1	-12.9% (inactive)	–
O=C(Nc1ccc2c(c1)CCC2)c1cc2c(s1)CN(C1CC1)C2	–	11.2 µM (active)
CN1CCCCCC(O)c2cc(C(=O)NCc3ccc(F)cc3)ccc21 (stereo unspecified)	-12.6% (inactive)	–
Cc1ccc(-c2ncc(C(=O)Nc3ccccc3C)c(-c3ccncc3)n2)cc1	-5.03% (inactive)	–
COc1ccc(-c2noc(CC3CCN(C(=O)CC4CCCCC4)CC3)n2)cc1	–	6.31 µM (active)
